Compound activity deposited in PubChem by National Center for Advancing Translational Sciences (NCATS).
Sampled rows, rich in hits. Any-hit rate of the full collection: about 2.1%.
aSyn rescue – rescues yeast growth from alpha-synuclein toxicity | Potency, µM (doses to about 46.1 µM), most hits filed as activators | Yeast expressing alpha-synuclein, growth rescue, BacTiter-Glo, 24 h | 0.14% of 370,000 active; further: nearly all actives have a fitted effect of over 65% in size
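Rescue of yeast growth: cells expressing toxic alpha-synuclein, induced in galactose at OD600 0.02, incubated with compound 24 h at 30 C. ATP luminescence quantified growth; inhibitors of toxicity appear as activators.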
Abeta yeast res – compounds reversing amyloid beta toxicity in yeast | yeast expressing A-beta42, growth rescue, OD600, 48 h; response scale: 0% DMSO, 100% iron-clioquinol control | Potency, µM (series often up to 46.1 µM), actives largely listed as activators | 0.063% of 410,000 active | AID 1347071; further: nearly all actives have a fitted effect of over 55% in size
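Growth rescue measured by 600 nm absorbance after 48 h yeast culture at 30 C with compound. Values normalized between DMSO and an equimolar ferric chloride plus clioquinol control.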
TDP43 rescue – TDP-43 toxicity inhibition in yeast; TDP-43 expressing yeast growth rescue, BacTiter-Glo, 24 h; Potency, µM (series often up to 46.1 µM), usual class: activators; 1.8% of 410,000 active; further: nearly all actives have a fitted effect of over 50% in size
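Yeast expressing TDP-43 (pregrown in raffinose, seeded at OD600=0.02 in galactose medium) exposed to compounds 24 hr at 30 deg C. Growth read by BacTiter-Glo luminescence; rescue of toxicity appears as increased signal.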
FUS yeast rescue – rescues growth of FUS-expressing yeast | S. cerevisiae FUS-expressing, growth rescue, OD600, 24 h | Potency, µM (doses to about 76.6 µM), hits mostly activators | 0.24% of 390,000 active | AID 1347120; further: nearly all actives have a fitted effect of over 55% in size
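Toxicity suppression screen in FUS-yeast. Cells induced with 2% galactose, starting OD 0.005, treated 24hr at 30C with compounds at multiple final concentrations; growth by OD600.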
A number is an active result; n = inactive; u = inconclusive; x = no result given; [ ] = remark or other dose. The call rests on the fitted dose curve; in most records, active means well fitted curve in the direction sought with a large enough effect; inconclusive means small, poorly fitted or top-dose-only effect, or another doubt; inactive means no such curve, though single readings can be large; an effect the other way counts as inactive or inconclusive.

SMILES	aSyn rescue	Abeta yeast res	TDP43 rescue	FUS yeast rescue
Cc1ccccc1N1C(=O)C2CCCN2C1=S (centres undefined)	n[1.84 µM]	n	n	n
CCCN(Cc1ccccc1)C(=S)Nc1ccc(F)cc1	n	n	18µM	n
O=C(c1ccc2c(c1)OCCO2)N(Cc1cccnc1)c1nc2c(Cl)cccc2s1	x	n	22µM	n
CCOc1nc(OCC)nc(N2CCC(C)CC2)n1	n	n	n	n
Cc1ccc(Cc2cnc(N3C(=N)SC(C)C3=O)s2)cc1 (centres undefined)	n	n	u	n
Cc1cccc(OCC(O)CN2CCOCC2)c1 (centres undefined)	n	n	n	n
CC1CCC/C(=C\Nc2ccc3c(c2)OCO3)C1=O (centres undefined)	n	n	n	16µM
COCCCNC(=O)C[C@H]1C(=O)N(Cc2ccc(OC)cc2)C2=CCCCC[C@@]21C(=O)OC	x	x	x	n
CCc1ccc(C(=O)Nc2cccc(-c3nc4cc(C(C)C)ccc4o3)c2)cc1	n	n	n	n
CCCCN1C(=O)C(CC(=O)NCCCN(C)C)CC(C(=O)N2CCCCCC2)=C1C (centres undefined)	n	n	n	n
CNC(=S)N1N=C(c2cccs2)CC1c1ccc(F)cc1 (centres undefined)	n	n	10µM	n
COc1ccc(-c2csc(CCn3nc(C)cc3C)n2)cc1	n	n	18µM	n
COc1ccc(OC)c(NC(=O)c2ccc(NC(C)=O)cc2)c1	n	n	n	n
Cc1ccc(C(C)C)cc1OCC(=O)N/N=C/c1ccc2c(c1)OCCO2	n	n	12.6µM	n
CN(C(=O)c1cnc(N2CCN(c3ncccn3)CC2)c2ccccc12)c1ccc(Cl)cc1	n	u	10µM	n
COc1ccc(NC(=O)Nc2ccccc2SC)c(OC)c1	n	n	n	n
CCCCOc1ccc(C(C)NC(=O)c2cccc(Nc3nc4ccccc4n4nnnc34)c2)cc1 (centres undefined)	x	n	n	n
COc1ccc2c(c1)c(=O)oc1cc(OCC(=O)N3CCC(C)CC3)ccc12	n	n	u	n
O=C(COc1ccc(Cl)cc1)NCc1ccc(F)cc1	n	n	11µM	n
COc1ccccc1-c1nnc(C2CCN(C(=O)c3cccc(Cl)c3)CC2)o1	x	n	20µM	n
O=c1ccn([C@@H]2O[C@H](CNS(=O)(=O)C3CC3)[C@@H](O)[C@H]2O)c(=O)[nH]1	n	n	n	n
COc1ccc(CCNc2ncnc3c2cnn3-c2cc(Cl)ccc2C)cc1	x	n	20µM	n
Clc1ccc(OCc2nn3c(-c4ccco4)nnc3s2)cc1	n	n	17.8µM	n
CCn1c(/C=C2\C(=O)N(C)c3ccccc32)nc2ccccc2c1=O	n	n	u	n
Cc1ccc(/C(N)=N/OC(=O)c2cccs2)cc1	n	n	u	n
SMILES	aSyn rescue	Abeta yeast res	TDP43 rescue	FUS yeast rescue
CSCCC(N=C1NS(=O)(=O)c2ccccc21)C(=O)N1CCCC(C(N)=O)C1 (centres undefined)	n	n	n	n
CCOC(=O)C1(C)CCCN(C(=O)COc2ccccc2)C1 (centres undefined)	n	n	n	n
CC1=C(C(=O)NCc2cccc(Br)c2)C2(CCCCC2)OC1=O	x	n	18µM	n
CC1(C)C(/C=C/C=C/C=C/C=C2\N(CCCCS(=O)(=O)O)c3ccc4ccccc4c3C2(C)C)=[N+](CCCCS(=O)(=O)[O-])c2ccc3ccccc3c21	n	n	n	u
Nc1ccc(-c2nc3ncccc3o2)cc1	16µM	u	n	n
c1coc(CN(Cc2ccco2)c2ncnc3c2oc2ccccc23)c1	n	n	20µM	u
Fc1ccc(CSc2nnc(-c3cnccn3)n2Cc2ccco2)cc1	n	n	u	n
O=C(O)c1ccc(N2CCN(C(c3ccccc3)c3ccccc3)CC2)c([N+](=O)[O-])c1	n	n	11.2µM	n
CCN(CC)c1ccc(/C=N/NC(=O)c2nnn(-c3nonc3N)c2C(C)C)c(O)c1	14µM	14µM	u	u
CCN(C(=O)CSc1nnc(-c2cccc(F)c2)n1N)c1c(N)n(Cc2ccccc2)c(=O)[nH]c1=O	n	n	n	n
Cc1ccc(/C=N/Nc2nc3ccccc3s2)o1	n	u	11.2µM	n
CC1(C(=O)Nc2ccc3c(c2)OCCO3)CN(S(C)(=O)=O)CC(=O)N1Cc1cccs1 (centres undefined)	n	n	n	n
COc1ccc(Cl)cc1NS(=O)(=O)c1ccc2[nH]c3c(c2c1)CCCC3	x	n	13µM	n
CC(C)CCN1C(=O)c2ccc(C(=O)OCC(=O)N(CC(C)C)C3CCS(=O)(=O)C3)cc2C1=O (centres undefined)	n	n	n	32µM
COc1ccc(Cn2ccc3ccc(-c4ccc5ccn(Cc6ccc(F)cc6)c5c4)cc32)cc1	x	x	x	n
CCOC(=O)c1cccc(NC(=O)c2ccc3c(c2)nnn3C2CCCC2)c1	x	n	n	n
COc1ccc(NC(=O)CCCN2C(=O)CN(C)C2=O)cc1Cl	n	n	n	n
O=C(NCCNc1ccc([N+](=O)[O-])cc1C(F)(F)F)c1cccc(F)c1	n	u	u	x
COc1ccc(C(=O)/C=C2/C(=O)Nc3ccccc32)cc1OC	n	n	n	u
N=C1SCC(=O)N1c1ncc(Cc2cccc(Cl)c2)s1	n	n	8.9µM	n
Cc1ccc(CN=c2c([N+](=O)[O-])nn(-c3cccc(Cl)c3)n2O)cc1	n	u	10µM	n
O=C(CSCc1ccccc1Cl)N1CCN(c2ccc(Cl)cc2)CC1	x	n	16µM	u
Cc1ccc(C2=CC(=O)C[C@H](c3ccc4c(c3)OCO4)C2)cc1	n	n	13µM	n
COc1ccc(/C=N/NC(=O)c2ccoc2C)cc1COc1ccc(Cl)cc1	n	u	14µM	u
CCc1c(C)sc2c1CCN(C(=O)Nc1cc(Cl)c(OC)cc1OC)C2c1ccccc1 (centres undefined)	x	n	n	u
SMILES	aSyn rescue	Abeta yeast res	TDP43 rescue	FUS yeast rescue
O=C(OCc1cccc(Cl)c1)c1cc([N+](=O)[O-])ccc1N1CCOCC1	n	n	20µM	n
O=C(NC(=S)NNC(=O)c1ccco1)c1ccccc1	13µM	u	u	n
COc1ccc(CNC(=O)c2cnn(-c3ccccc3)c2-n2cccc2)cc1OC	x	n	n	n
COc1ccc(N(C(=O)c2cc(OC)c(OC)c(OC)c2)S(=O)(=O)c2ccc(C)cc2)cc1	x	n	n	32µM
COc1cccc2c(=O)c3ccoc3n(C)c12	n	n	n	n
O=C(NCCNc1ccc([N+](=O)[O-])cc1C(F)(F)F)c1ccccc1	n	n	22µM	x
CCOc1ccc(CCN2C(=S)N([C@@H](Cc3ccc(O)cc3)CN3CCC[C@@H]3CN3C(=S)NC[C@@H]3Cc3ccccc3)C[C@@H]2Cc2ccccc2)cc1	n	n	n	u
O=C(CSC1=NCCS1)Nc1ccc(S(=O)(=O)N2CCCCCC2)cc1	n	n	n	n
CCNC(=O)N1c2ccc(OC)cc2C(C)=CC1(C)C	n	n	13µM	n
Cc1ccc(CCNS(=O)(=O)c2ccc3c(c2)CC(C)N3C(=O)C2CCC2)cc1 (centres undefined)	x	n	u	n
O=C(O)c1ccc(CSc2nnc(-c3ccccc3)n2-c2ccccc2)cc1	n	n	n	n
Clc1ccc(-c2nc3ccc(Br)cn3c2Cc2ccsc2)cc1	n	n	35.5µM	n
COC(=O)[C@@]12CCCCN1[C@H](c1ccc(-c3ccc(F)cc3)c(OC)c1)[C@@H]1C(=O)N(C)C(=O)[C@@H]12	u	n	15.8µM	n
